Reference: PubChem BioAssay (Tox21)
Inconclusive results are not listed. Active and inactive are the calls of the source. Unless noted, calls come from the whole dose curve.

Key:
[1] = molecular target: Gonadotropin-releasing hormone receptor (Homo sapiens) (UniProt P30968); assay: Human gonadotropin-releasing hormone receptor (GnRHR) small molecule agonists, calcium flux assay in GnRHR-HEK293 cells (AID 1920063); note: nearly all actives have a fitted effect of over 35% in size
Procedure, shortened: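 Tox21-format agonist screen using human GnRHR-expressing HEK293 cells and a fluorescent calcium dye; kinetic 3-min fluorescence reading after compound addition, 15-point concentration series run in triplicate.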

[2] = molecular target: KiSS-1 receptor (Homo sapiens) (UniProt Q969F8); assay: Human kisspeptin (KISS1R) small molecule agonists, calcium flux assay in KISS1R-HEK293 cells (AID 1920064; active = well fitted curve in the direction sought with a large enough effect in the repeat runs; an effect the other way counts as inactive or inconclusive)
KiSS-1 receptor (Homo sapiens), sequence (Q969F8 whole entry, looked up): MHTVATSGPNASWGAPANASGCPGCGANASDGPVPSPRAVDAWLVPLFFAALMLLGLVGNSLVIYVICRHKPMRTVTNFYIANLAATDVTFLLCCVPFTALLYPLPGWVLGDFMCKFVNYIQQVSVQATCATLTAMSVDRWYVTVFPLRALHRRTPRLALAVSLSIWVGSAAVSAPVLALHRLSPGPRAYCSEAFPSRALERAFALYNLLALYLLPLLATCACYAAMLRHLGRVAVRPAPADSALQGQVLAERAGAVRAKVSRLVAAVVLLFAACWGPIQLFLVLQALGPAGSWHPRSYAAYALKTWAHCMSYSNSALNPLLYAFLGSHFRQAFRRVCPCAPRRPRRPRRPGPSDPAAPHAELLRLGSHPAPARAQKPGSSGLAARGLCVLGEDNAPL
Procedure, shortened: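 Intracellular calcium mobilization in KISS1R-HEK293 cells was recorded by fluorescence (Ex/Em 480/540) for 3 min following compound addition to cells pre-loaded 1 h with calcium dye.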

[3] = G protein-coupled receptor (GPCR) small molecule agonists, calcium flux assay: HEK293 wild type cell line counter screen (AID 1920065)
Procedure, shortened: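 In this agonist-mode screen, ATP is the positive control and DMSO the vehicle. Cells grow 18 h before a 1 h dye incubation at 37 C; signal is taken at Ex/Em 480/540 over 3 min.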

[4] = p53 small molecule agonists, cell-based qHTS assay with human liver microsomes (AID 1963577);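 note: p53 response element beta-lactamase reporter cells with liver microsomes plus NADPH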
Procedure, shortened: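 HLM-supplemented p53RE-bla reporter assay: 16 h compound exposure at 37 C, microsomes and NADPH each 0.5 mg/mL final, read by fluorescence intensity.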

[5] = p53 small molecule agonists, cell-based qHTS assay with rat liver microsomes (AID 1963578)
Procedure, shortened: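 Quantitative HTS of the Tox21 10K library: p53RE-bla cells, rat liver microsomes plus NADPH at 0.5 mg/mL final each, 16 h at 37 C, beta-lactamase fluorescence detection.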

[6] = p53 small molecule agonists, cell-based qHTS assay with human liver microsomes: qHTS cell viability counter screen (AID 1963579); note: nearly all actives have a fitted effect of over 45% in size
Procedure, shortened: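 Viability of p53RE-bla cells is measured as CellTiter-Glo luminescence following a 16 h, 37 C incubation with compound, liver microsomes from human donors and NADPH.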

[7] = p53 small molecule agonists, cell-based qHTS assay with rat liver microsomes: qHTS cell viability counter screen (AID 1963580); note: nearly all actives have a fitted effect of over 45% in size
Procedure, shortened: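 p53RE-bla HCT-116 cells (4,000/well) rested 5 h at 37 C, then given Tox21 compounds in DMSO with rat liver microsomes (0.5 mg/mL final) plus NADPH (0.5 mg/mL final) for 16 h at 37 C. Viability read by CellTiter-Glo luminescence after 30 min at room temperature.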

[8] = p53 small molecule agonists, cell-based qHTS assay: qHTS cell viability counter screen (AID 1963581); note: nearly all actives have a fitted effect of over 45% in size
Procedure, shortened: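 Compounds are pinned onto HCT-116 p53RE-bla cells and left 16 h at 37 C. Following the reporter FRET read, ATP is quantified by CellTiter-Glo luminescence after 30 min at room temperature.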

[9] = p53 small molecule agonists, cell-based qHTS assay (AID 1963582; active = well fitted activation curve with a large enough effect in the signal ratio in the repeat runs, not every such curve was filed as active; the % refers to the signal ratio)
Procedure, shortened: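 Agonist activity was scored from beta-lactamase FRET fluorescence in p53RE-bla cells treated 16 h at 37 C with compounds in DMSO, substrate incubation being 2 h at room temperature.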

[10] = molecular target: 5-hydroxytryptamine receptor 2A (Homo sapiens) (UniProt P28223); assay: 5-hydroxytryptamine receptor 2A (HTR2A) small molecule antagonists, cell-based qHTS assay (AID 1963586); note: nearly all actives have a fitted effect of over 45% in size
5-hydroxytryptamine receptor 2A (Homo sapiens), sequence (P28223 whole entry, looked up): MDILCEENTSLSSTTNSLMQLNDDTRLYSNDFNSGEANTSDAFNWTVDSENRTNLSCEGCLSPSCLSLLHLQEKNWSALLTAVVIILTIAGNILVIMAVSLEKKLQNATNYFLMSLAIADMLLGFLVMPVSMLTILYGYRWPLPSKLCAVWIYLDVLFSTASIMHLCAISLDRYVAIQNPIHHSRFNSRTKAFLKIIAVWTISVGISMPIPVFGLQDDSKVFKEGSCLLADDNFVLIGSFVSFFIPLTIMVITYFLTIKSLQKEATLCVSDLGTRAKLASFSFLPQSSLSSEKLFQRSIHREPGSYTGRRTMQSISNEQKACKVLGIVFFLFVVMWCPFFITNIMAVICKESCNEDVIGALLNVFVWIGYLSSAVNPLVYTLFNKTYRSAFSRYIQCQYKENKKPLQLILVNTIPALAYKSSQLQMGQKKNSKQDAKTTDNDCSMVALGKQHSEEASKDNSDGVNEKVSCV
Procedure, shortened: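 Antagonist-mode intracellular calcium assay: DOI (4 nM) added after 5 min compound pre-incubation at room temperature to dye-loaded HTR2A-CHO cells. Fluorescence followed for 3 min, sampled every second.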

[11] = molecular target: 5-hydroxytryptamine receptor 2A (Homo sapiens) (UniProt P28223); assay: 5-hydroxytryptamine receptor 2A (HTR2A) small molecule agonists, cell-based qHTS assay (AID 1963587); note: nearly all actives have a fitted effect of over 30% in size
Procedure, shortened: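 HTR2A-CHO cells, plated 18 h at 37 C/5% CO2, dye-loaded 1 h at 37 C; compounds in DMSO added by pin tool (agonist mode). Intracellular calcium flux read as kinetic fluorescence on FDSS over 2 min at 1 s intervals.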

[12] = molecular target: Muscarinic acetylcholine receptor M1 (Homo sapiens) (UniProt P11229); assay: Cholinergic receptor muscarinic 1 (CHRM1) small molecule antagonists, cell-based qHTS assay (AID 1963588); note: nearly all actives have a fitted effect of over 40% in size
Muscarinic acetylcholine receptor M1 (Homo sapiens), sequence (P11229 whole entry, looked up): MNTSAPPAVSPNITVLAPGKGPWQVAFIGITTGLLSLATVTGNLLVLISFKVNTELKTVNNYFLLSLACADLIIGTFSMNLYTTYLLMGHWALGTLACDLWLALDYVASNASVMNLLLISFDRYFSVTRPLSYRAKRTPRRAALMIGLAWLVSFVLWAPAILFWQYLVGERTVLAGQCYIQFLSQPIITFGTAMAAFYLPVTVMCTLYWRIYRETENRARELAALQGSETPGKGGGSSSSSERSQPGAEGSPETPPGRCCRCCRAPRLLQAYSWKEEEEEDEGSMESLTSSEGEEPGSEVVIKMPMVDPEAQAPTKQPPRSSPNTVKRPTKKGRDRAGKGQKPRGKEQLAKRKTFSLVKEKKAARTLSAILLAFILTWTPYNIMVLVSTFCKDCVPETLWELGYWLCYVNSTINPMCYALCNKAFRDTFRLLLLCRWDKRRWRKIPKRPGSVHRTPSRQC
Procedure, shortened: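 CHRM1-CHO calcium-flux assay, antagonist mode. Cells were seeded 18 h, dye-loaded 1 h at 37 C and given compound for 5 min at RT, then acetylcholine was added at 50nM. FDSS fluorescence was read 3 min; 15 concentrations, three runs.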

[13] = molecular target: Muscarinic acetylcholine receptor M1 (Homo sapiens) (UniProt P11229); assay: Cholinergic receptor muscarinic 1 (CHRM1) small molecule agonists, cell-based qHTS assay (AID 1963589); note: nearly all actives have a fitted effect of over 35% in size
Procedure, shortened: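 Stable CHRM1-CHO cells (human receptor) were incubated 18 h, dye-loaded for 1 h at 37 C and exposed to test compounds for agonist activity, with calcium-dependent fluorescence followed kinetically.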

[14] = cAMP Responsive Elements (CRE) small molecule agonists, cell-based qHTS assay (AID 1963590)
Procedure, shortened: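 FRET-based beta-lactamase readout (LiveBLAzer B/G, 2 h RT) quantified CRE activation in HEK 293T CRE-bla cells after 3 h treatment with DMSO-dissolved compounds.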

[15] = cAMP Responsive Elements (CRE) small molecule antagonists, cell-based qHTS assay (AID 1963591; active = well fitted inhibition curve with a large enough effect in the signal ratio in the repeat runs, not every such curve was filed as active; the % refers to the signal ratio)
Procedure, shortened: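 qHTS in CRE-bla HEK 293T cells: compound in DMSO, then 0.25 uM NKH477 (final), 3 h at 37 °C/5% CO2; beta-lactamase FRET read-out after 2 h substrate incubation.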

[16] = molecular target: Beta-2 adrenergic receptor (Homo sapiens) (UniProt P07550); assay: Adrenergic beta2 receptor (ADRB2) small molecule antagonists, cell-based qHTS assay (AID 1963592); note: series mostly up to about 92 µM; nearly all actives have a fitted effect of over 50% in size
Beta-2 adrenergic receptor (Homo sapiens), sequence (P07550 whole entry, looked up): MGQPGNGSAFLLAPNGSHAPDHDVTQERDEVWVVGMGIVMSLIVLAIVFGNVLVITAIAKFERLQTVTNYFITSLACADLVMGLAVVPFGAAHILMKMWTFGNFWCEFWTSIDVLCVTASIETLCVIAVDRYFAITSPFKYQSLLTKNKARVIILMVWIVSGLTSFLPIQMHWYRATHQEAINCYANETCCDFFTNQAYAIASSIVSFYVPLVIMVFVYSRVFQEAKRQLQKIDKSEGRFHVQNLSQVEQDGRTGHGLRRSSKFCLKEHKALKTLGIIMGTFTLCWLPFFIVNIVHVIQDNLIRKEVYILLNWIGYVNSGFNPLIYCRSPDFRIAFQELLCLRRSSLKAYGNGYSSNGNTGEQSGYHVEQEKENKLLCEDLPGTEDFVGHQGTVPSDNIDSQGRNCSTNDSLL
Procedure, shortened: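 Cells (CHO, stable ADRB2 overexpression) incubated 18-20hr at 37C; compounds added from DMSO; agonist mix (1nM isoproterenol, 100uM IBMX, 25uM Ro-20-1724) added; 0.5hr RT; d2-cAMP and anti-cAMP-cryptate added; 1hr RT; 665/615 nm read.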

[17] = molecular target: D(2) dopamine receptor (Homo sapiens) (UniProt P14416); assay: Dopamine D2 receptor (DRD2) small molecule agonists, cell-based qHTS assay (AID 1963594); note: nearly all actives have a fitted effect of over 35% in size
D(2) dopamine receptor (Homo sapiens), sequence (P14416 whole entry, looked up): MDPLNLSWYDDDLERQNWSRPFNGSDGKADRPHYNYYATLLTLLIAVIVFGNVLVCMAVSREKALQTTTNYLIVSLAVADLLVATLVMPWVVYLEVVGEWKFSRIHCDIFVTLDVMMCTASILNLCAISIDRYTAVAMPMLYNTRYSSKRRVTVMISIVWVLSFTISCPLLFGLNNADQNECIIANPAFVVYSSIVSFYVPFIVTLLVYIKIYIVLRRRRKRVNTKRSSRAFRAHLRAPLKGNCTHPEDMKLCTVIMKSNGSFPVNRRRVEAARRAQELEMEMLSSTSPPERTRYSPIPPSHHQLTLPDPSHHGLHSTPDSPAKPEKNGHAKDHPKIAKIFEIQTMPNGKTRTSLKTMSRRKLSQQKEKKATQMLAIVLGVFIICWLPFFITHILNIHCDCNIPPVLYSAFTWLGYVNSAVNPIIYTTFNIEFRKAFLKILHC
Procedure, shortened: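 HEK293 cells stably expressing DRD2 were cultured 24 h at 37 C, then given Ro20-1724 (0.1 mM final) and compounds for 10 min at room temperature. NKH477 (200nM) was then added for 30 min. cAMP was read by HTRF.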

[18] = molecular target: D(2) dopamine receptor (Homo sapiens) (UniProt P14416); assay: Dopamine D2 receptor (DRD2) small molecule antagonists, cell-based qHTS assay (AID 1963595; active = well fitted inhibition curve with a large enough effect in the signal ratio in the repeat runs, with a control signal flat; the % refers to the signal ratio)
Procedure, shortened: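 Antagonist mode in DRD2-HEK293 cells: after compound addition with 0.1 mM Ro20-1724, cells received quinpirole (12 nM) and NKH477 (200 nM) for 30 min at room temperature; HTRF cAMP read after 1 h detection.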

[19] = molecular target: Beta-2 adrenergic receptor (Homo sapiens) (UniProt P07550); assay: Adrenergic beta2 receptor (ADRB2) small molecule agonists, cell-based qHTS assay (AID 1963593);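 note: CHO cells stably overexpressing human ADRB2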
Procedure, shortened: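 CHO cells stably over-expressing ADRB2 were plated overnight at 37C, then dosed with compounds plus a stimulation mix containing 100uM IBMX and 25uM Ro-20-1724 for 0.5hr at room temperature. cAMP was measured by HTRF competition, 1hr.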

[20] = Nuclear factor erythroid 2-related factor 2/antioxidant responsive element (Nrf2/ARE) small molecule agonists: qHTS cell viability counter screen in human keratinocytes (AID 1919968; active = well fitted curve in the direction sought with a large enough effect in the repeat runs; an effect the other way counts as inactive or inconclusive; note: nearly all actives have a fitted effect of over 55% in size)
Procedure, shortened: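 Viability counter-screen: KeratinoSens reporter cells, DMSO-delivered compounds, 23 h at 37 C, CellTiter-Fluor fluorescence.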
% is set by controls: 0 for no effect and ±100 for the full control effect.

Gonadotropin-releasing hormone receptor (Homo sapiens), sequence (P30968 whole entry, looked up): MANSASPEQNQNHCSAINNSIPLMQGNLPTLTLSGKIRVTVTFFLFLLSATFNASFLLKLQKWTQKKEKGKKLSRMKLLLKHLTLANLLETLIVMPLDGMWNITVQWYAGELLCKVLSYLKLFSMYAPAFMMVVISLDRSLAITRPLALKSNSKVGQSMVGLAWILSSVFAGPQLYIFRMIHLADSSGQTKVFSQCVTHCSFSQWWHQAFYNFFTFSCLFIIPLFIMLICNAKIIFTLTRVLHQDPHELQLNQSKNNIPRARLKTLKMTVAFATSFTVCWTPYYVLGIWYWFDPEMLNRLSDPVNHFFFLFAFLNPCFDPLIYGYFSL

CC1(O)CSC(C)(O)CS1 (centres undefined)
inactive: Potency [1] | Potency [2] | Potency [3] | Potency [4] | Potency [5] | Potency [6] | Potency [7] | Potency [8] | Potency [9] | Potency [10] | Potency [11] | Potency [12] | Potency [13] | Potency [14] | Potency [15] | Potency [16] | Potency [17] | Potency [18]

COc1ccc(C(=O)c2ccc(C)cc2)c(O)c1
inactive: Potency [1] | Potency [2] | Potency [3] | Potency [4] | Potency [5] | Potency [6] | Potency [7] | Potency [8] | Potency [10] | Potency [11] | Potency [12] | Potency [15] | Potency [16] | Potency [19] | Potency [17] | Potency [18]

O=[N+]([O-])c1cc(N(CCO)CCO)ccc1NCCO
inactive: Potency [1] | Potency [2] | Potency [3] | Potency [4] | Potency [5] | Potency [6] | Potency [7] | Potency [8] | Potency [9] | Potency [11] | Potency [13] | Potency [14] | Potency [15]

Cc1ccc(N/N=c2\c(=O)cc/c(=N\Nc3ccc(S(=O)(=O)O)cc3)c2=O)c(C)c1
inactive: Potency [1] | Potency [2] | Potency [3] | Potency [4] | Potency [5] | Potency [6] | Potency [7] | Potency [8] | Potency [9] | Potency [10] | Potency [11] | Potency [12] | Potency [13] | Potency [14] | Potency [15] | Potency [16] | Potency [19] | Potency [17] | Potency [18]

CC1=NN(c2cc(S(=O)(=O)O)ccc2Cl)C(=O)C1N=Nc1ccccc1 (centres undefined)
inactive: Potency [1] | Potency [2] | Potency [3] | Potency [4] | Potency [5] | Potency [6] | Potency [7] | Potency [8] | Potency [9] | Potency [10] | Potency [11] | Potency [12] | Potency [13] | Potency [14] | Potency [15] | Potency [16] | Potency [19] | Potency [17] | Potency [18]

COc1cc(C(C)C)c2c(c1)S(=O)(=O)N(COc1cc(=O)n3cccc(OCCN4CCCCC4)c3n1)C2=O
inactive: activity change, negative = cytotoxicity [20] -10.3% [at 19 µM] | activation [3] 1.49% [at 11.8 µM] | activity change, negative = cytotoxicity [7] -0.988% [at 13.5 µM] | activity change, negative = cytotoxicity [8] -1.9% [at 13.5 µM] | activity, negative = inhibition [10] 4.6% [at 12.7 µM] | activity, negative = inhibition [12] -3.39% [at 12.6 µM] | activation [13] -0.958% [at 15.8 µM] | activity change, negative = inhibition [16] 1.57% [at 19 µM] | activation [17] -15.5% [at 19 µM]
